# This is one part of a sample in which hits are shown more often than they occur.
# FECH inh: inhibitors of human ferrochelatase, primary screen, biochemical, purified FECH, Ni-mesoporphyrin absorbance. Ni-mesoporphyrin absorbance 550 nm. calls only at 10 µM (by protocol). 20,000 compounds, 3.3% hits;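 active means enzyme reaction rate more than 3 SD below the solvent-only control wells on the same plate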;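 further: lower slope than DMSO wells means FECH inhibition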
# Target sequence (P22830 whole entry, looked up): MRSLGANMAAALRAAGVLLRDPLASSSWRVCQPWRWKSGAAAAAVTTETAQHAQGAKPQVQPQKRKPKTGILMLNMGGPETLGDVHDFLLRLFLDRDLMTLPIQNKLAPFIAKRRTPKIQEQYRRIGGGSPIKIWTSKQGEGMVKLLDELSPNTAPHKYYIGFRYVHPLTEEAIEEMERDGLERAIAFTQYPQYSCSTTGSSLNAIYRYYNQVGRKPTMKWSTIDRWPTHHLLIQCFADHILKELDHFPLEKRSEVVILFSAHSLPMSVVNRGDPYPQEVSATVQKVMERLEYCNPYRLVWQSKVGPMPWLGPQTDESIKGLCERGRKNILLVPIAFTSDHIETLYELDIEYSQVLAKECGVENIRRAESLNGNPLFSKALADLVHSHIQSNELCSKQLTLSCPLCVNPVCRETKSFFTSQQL
# Calls only; – = inactive; + = active, no number.
SMILES,FECH inh
CCc1ocnc1C(=O)N1Cc2cnn(Cc3ccc(F)cc3)c2C1,–
COCCn1c(CNC(=O)c2ccc(OC)cc2OC)nc2cccnc21,–
Cc1cccc(-c2nc3nc(CN4CCN(CCO)CC4)cc(=O)n3[nH]2)c1,–
COc1ccc(C)cc1Nc1c(-c2ccc3c(c2)CCCC3)c(=O)c1=O,–
Cc1ccccc1S(=O)(=O)NCc1nc2cccnc2n1CC(C)C,–
CCc1ccc(C2=C(C)C(=O)N(CC(=O)NCc3ccc(OC)cc3OC)S2(=O)=O)cc1,–
CCc1ccc2c(c1)-c1ccccc1S(=O)(=O)N2CC(=O)Nc1ccccc1Oc1ccccc1,–
CCn1ccc2c(CN3CCOCC(CN(C)C)C3)cccc21 (stereo unspecified),–
CNC(=O)[C@@H]1C[C@H](N)CN1Cc1nccn1-c1ccc(OC)cc1,–
CC(C)(C)CNC(=O)c1nc[nH]c1C(=O)N1CCOCC1,–
CCc1cc(Sc2ccc(NC(=O)Nc3ccc(Br)cc3)cc2)n2ncnc2n1,+
Cc1ccc(C2=CC(c3ccc(Cl)cc3)n3nc(NC(=O)c4ccco4)nc3N2)cc1 (stereo unspecified),+
COc1ccc(-c2ccc(=O)[nH]n2)cc1S(=O)(=O)Nc1cc(C)ccc1C,–
CN(C)c1ccc(-c2noc(C(=O)NCCc3ccc(S(N)(=O)=O)cc3)n2)cc1,–
COc1ccc(C)cc1NC(=O)CN1c2ccc(Br)cc2-c2ccccc2S1(=O)=O,+
O=c1cc(CN2CCCCC2)nc2nc(NCc3ccccc3)[nH]n12,–
O=C(NCCN1CCCc2ccccc21)C1CCCN1c1nnc(N2CCCC2=O)s1 (stereo unspecified),–
COC(=O)c1cc2n(n1)CCN(c1ccnc(SC)n1)C2,–
CC(=O)Nc1cccc(-c2ncc(C(F)(F)F)cc2Cl)c1,–
O=S(=O)(NCc1nc2cccnc2n1C1CCCCC1)c1ccc(Cl)cc1,–
CN(C)c1ccc(CNC(=O)CN2C(=O)c3cccnc3Sc3ccccc32)cc1,+
Cc1ccc(NC(=O)CN2C(=O)CN(C)C(=O)c3ccccc32)cc1C,–
COCCNC(=O)c1[nH]cnc1C(=O)NC1CCCCC1,–
COc1ccc(OC)c(NC(=O)CN2C(=O)CC(c3ccccc3)=Nc3ccccc32)c1,–
Cc1cccc(N(C)C(=O)C2CCCN(c3ncnc4c3nc3n4CCCCC3)C2)c1 (stereo unspecified),–
SMILES,FECH inh
Cc1nc(CCNC(=O)c2cn[nH]n2)nc2c1CCCC2,–
COc1cccc(-c2c(Nc3ccccc3C)oc3c2c(=O)n(C)c(=O)n3C)c1,–
CC(C)(C)CNC(=O)c1[nH]cnc1C(=O)NCCc1c[nH]c2ccccc12,–
Cc1cccc(C)c1NCc1cc(=O)n2[nH]c(NCc3ccc(F)cc3)nc2n1,–
O=C(NCCCN1CCN(c2ccc(F)cc2)CC1)C1CCCN1c1nnc(N2CCCC2=O)s1 (stereo unspecified),+
O=C(Nc1ccccc1CCc1nc2ccccc2[nH]1)C1CCCN(S(=O)(=O)N2CCCC2)C1 (stereo unspecified),–
CC(C)C(=O)N[C@H]1C[C@@H](C(=O)NCCCN2CCCC2=O)N(C)C1,–
CC1=NN(CC(=O)NC(c2nccn2C)C(C)C)CC1 (stereo unspecified),–
Cc1cc(N(C)C)nc(N2CCN(S(=O)(=O)c3ccccc3)CC2)n1,+
COc1cc2c(cc1-c1nccn1-c1ccc3nc(CO)[nH]c3c1)CCC2,–
COc1ccc(Nc2nc(N3CCC(C)CC3)nc3c2cnn3-c2ccccc2)cc1,+
CNC(=O)c1ccc(Cn2c(=O)c3cc(OC)c(OC)cc3n(CC(=O)NCCCOC)c2=O)cc1,+
Cc1ccc(NC(=O)NCCn2c(-c3ccncc3)nc3cccnc32)c(C)c1,+
O=C(c1cccc(CC2CCNCC2)c1)N1CCC(C(F)(F)F)CC1,–
COc1ccccc1-n1nc(C(C)C)nc1CCc1cccnc1,–
COc1cc(OC)c(Nc2c(-c3ccc4c(c3)CCCC4)c(=O)c2=O)cc1Cl,–
Cc1ncsc1CCC(=O)NCc1snnc1C(C)C,–
COc1cccc(S(=O)(=O)NCc2nc3cccnc3n2C2CC2)c1,–
COc1ccc(CNc2nc3nc(CNc4cccc(C(F)(F)F)c4)cc(=O)n3[nH]2)cc1,–
O=C(c1cn(CC2CCCNC2)nn1)N1CCN(c2ccccc2F)CC1 (stereo unspecified),–
O=c1c2c(nc3nc(CNc4cccc(C(F)(F)F)c4)[nH]n13)CCC2,+
Cc1nc2nc[nH]n2c(=O)c1NC(=O)Nc1cccc(C(F)(F)F)c1,–
O=C(c1cn[nH]n1)N1CCC(c2cc(Cc3ccccc3)[nH]n2)CC1,–
CCc1cccc(C)c1NC(=O)CSCc1nc(-c2ccccc2)no1,–
CC(=O)Nc1cccc(-c2ccc3[nH]ncc3c2)c1,–
SMILES,FECH inh
COc1ccc(OC)c(NC(=O)CSCc2nc(-c3ccc(F)cc3)no2)c1,–
Cc1ccc(Cl)cc1NS(=O)(=O)c1cc(N2C(=O)CCS2(=O)=O)ccc1C,–
COc1cccc(NC(=O)CN2CCN(Cc3ccc(C)cc3)S2(=O)=O)c1,+
O=c1cc(CN2CCN(CCO)CC2)nc2nc(NCc3ccc(Cl)cc3)[nH]n12,–
Cc1ccn2c(=O)cc(COc3cccc(NC(=O)COc4ccccc4Cl)c3)nc2c1,–
CCc1c(C)nc2ncnn2c1Sc1ccc(NS(=O)(=O)c2ccc(OC)c(OC)c2)cc1,–
CC(=O)Nc1c2n(c3ccc(F)cc13)CC(C)(C(=O)NC1CCCCC1)N(CCN(C)C)C2=O (stereo unspecified),–
Cn1ccnc1SCCNc1cc(N2CCOCC2)ncn1,–
CCS(=O)(=O)N1CCN(c2nccc(N3CCC(O)C3)n2)CC1 (stereo unspecified),–
CN(CCO)c1nc(Nc2ccc(Cl)cc2)c2cnn(-c3ccccc3)c2n1,+
CCCn1c(CNS(=O)(=O)c2ccc(Cl)s2)nc2cccnc21,–
O=C(NCc1ccccn1)c1nc[nH]c1C(=O)NCc1ccccc1,+
O=C(NC(c1ccccc1)c1ccccc1)c1nc[nH]c1C(=O)NCc1ccccn1,+
CN1CCN(c2nc(Nc3ccc(Cl)cc3)c3cnn(-c4ccccc4)c3n2)CC1,+
CCc1ccc(S(=O)(=O)NCc2nc3cccnc3n2Cc2ccc(F)cc2)cc1,–
Cn1ccn2ncc(C(=O)NCc3nncn3C3CCCCC3)c12,–
O=c1[nH]nc(C2CC2)n1Cc1ccc(Cl)cc1Cl,+
CC(C)c1nc(CNC(=O)Cc2csc(-c3ccccc3)n2)no1,–
Cc1nc2cccnc2n1CCN1CCNCC1,–
Cc1ccc(CCNC(=O)C2CCN(c3ncnc4c3nc3n4CCCCC3)CC2)cc1,–
Cn1c(=O)c(C(=O)Nc2ccc(F)cc2)nc2ccccc21,–
Cc1ccc(-c2nc3cccnc3n2CCNS(=O)(=O)c2c(C)cc(C)cc2C)cc1,–
Cc1ccc(Nc2nc(NCc3cccnc3)nc3c2cnn3-c2ccccc2)cc1C,–
CN1CC2(CCN(C(=O)NCc3ccccc3F)CC2)CC1C(=O)O (stereo unspecified),–
CN(CCC(=O)Nc1ccccc1Cl)Cc1cc(C2CC2)n[nH]1,–
Cc1ccc(C)c(OCC(=O)NCCc2nc(-c3ccccn3)no2)c1C,–
Cc1cc(Cl)cc2c(=O)n(CC3(CO)CCC3)cnc12,+
O=C(NCc1ccccc1)c1nc[nH]c1C(=O)N1CCCCCC1,–
